From PubChem BioAssay (Tox21)
Unmarked numbers belong to inactive results. Calls of active or inactive are those of the source. Calls follow the shape of the full dose curve.

Target: Estrogen receptor (Homo sapiens) (UniProt P03372)
Assay: qHTS assay to identify small molecule agonists of the estrogen receptor alpha (ER-alpha) signaling pathway in the presence of an antagonist (AID 1259383); also: nearly all actives have a fitted effect of over 15% in size; as to activation: top concentration of the series differs between compounds
Conditions: VM7Luc4E2 cells, ERE-luciferase, +ICI-182,780, 22 h; series mostly up to 92.4 µM; activation: at the top concentration
Text: National Center for Advancing Translational Sciences [NCATS] NIH Chemical Genomics Center [NCGC] U.S. Environmental Protection Agency [EPA] National Institutes of Environmental Health Sciences [NIEHS] National Toxicology Program [NTP] Assay overview: Estrogen receptor (ER), a member of nuclear hormone receptor plays an important role in development, metabolic homeostasis and reproduction. Two subtypes of ER, ER-alpha and ER-beta, have similar expression patterns with some uniqueness in both types. Endocrine disrupting chemicals (EDCs) and their interactions with steroid hormone receptors like ER causes disruption of normal endocrine function. Therefore, it is important to understand the effect of environmental chemicals in ER signaling pathway. For identifying ER agonists, VM7Luc4E2 cell line has been used in the current assay. VM7Luc4E2 cell line (provided by Denison MS, University of California) endogenously expresses full-length ER-alpha and is stably transfected with a plasmid containing four estrogen responsive elements (ERE) upstream of a luciferase reporter gene. This current screening for measuring luciferase reporter gene activity using VM7Luc4E2 cells against Tox21 10K library collection is a confirmation study on agonist mode screening in presence of ER-antagonist (ICI-182,780) at 10.0nM final concentration.
Assay Protocol Summary: VM7Luc4E2 cells were cultured in phenol red free assay medium containing 10% charcoal stripped FBS for 5 days prior to the assay. The cells were dispensed at 4,000 cells in 4uL of assay medium per well into white wall/solid-bottom 1536-well plates (Corning Life Sciences, Corning, NY) using a Multidrop Combi (Thermo Fisher Scientific Inc., Waltham, MA) dispenser. After the assay plates were incubated at 37C and 5% CO2 for 24hr, 1uL of 10.0nM (final concentration) ICI-182,780 or assay buffer was added using two separate tips of Flying Reagent Dispenser (FRD, Aurora Discovery, San Diego, CA). Then 23nL of compounds dissolved in DMSO at 15 concentrations and positive controls or DMSO only was transferred to the assay plates by a Pintool station (Wako, San Diego, CA). The assay plates were incubated at 37C and 5% CO2 for 22hr. For luciferase read, 4uL/well ONE-Glo reagent (Promega Corporation, Madison, WI) was added to each well using FRD and after 30min incubation at room temperature, luminescence signal was measured on ViewLux plate reader (PerkinElmer, Shelton, CT).
% is scaled to controls: 0 for no effect and ±100 for the full control effect; potency is read from the fitted curve at half-maximal effect.

Estrogen receptor (Homo sapiens), sequence (P03372 whole entry, looked up): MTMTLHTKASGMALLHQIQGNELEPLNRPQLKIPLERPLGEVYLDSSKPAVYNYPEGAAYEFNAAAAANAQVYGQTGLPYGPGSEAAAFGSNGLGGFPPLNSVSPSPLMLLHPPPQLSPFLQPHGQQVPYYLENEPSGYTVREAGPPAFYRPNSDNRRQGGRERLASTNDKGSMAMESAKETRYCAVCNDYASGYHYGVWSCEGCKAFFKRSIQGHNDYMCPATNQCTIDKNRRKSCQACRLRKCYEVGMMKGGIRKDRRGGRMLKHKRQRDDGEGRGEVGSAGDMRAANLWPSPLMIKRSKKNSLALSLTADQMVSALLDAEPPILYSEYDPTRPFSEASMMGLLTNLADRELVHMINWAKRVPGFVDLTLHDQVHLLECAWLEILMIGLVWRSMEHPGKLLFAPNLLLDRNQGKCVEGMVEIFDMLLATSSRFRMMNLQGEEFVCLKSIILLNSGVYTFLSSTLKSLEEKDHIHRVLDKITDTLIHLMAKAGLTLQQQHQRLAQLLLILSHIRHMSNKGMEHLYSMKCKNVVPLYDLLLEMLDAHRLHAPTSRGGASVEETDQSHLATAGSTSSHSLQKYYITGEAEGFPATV

Row | SMILES | activation | Potency
1 | C=C(C)C(=O)OC(C)C | -0.306% | 
2 | CCCCOc1cc(C(=O)OCCN(CC)CC)ccc1N | 0.0618% [at 42.5 µM] | 
3 | CC(=O)N(CC(=O)N(C)C)c1ccccc1 | -1.89% [at 42.5 µM] | 
4 | C[Si](C)O[Si](C)(C)O[Si](C)(C)O[Si](C)C | 0.0165% | 
5 | O=C(O)Cc1sc(-c2ccccc2)nc1-c1ccc(Cl)cc1 | -1.26% [at 42.5 µM] | 
6 | N[C@H]1C(O)O[C@H](CO)[C@H](O)[C@@H]1O (stereo not given in full) | 0.872% | 
7 | CN(C)CCCOc1nn(Cc2ccccc2)c2ccccc12 | -1.4% [at 42.5 µM] | 
8 | CCN1CCC[C@H]1CNC(=O)c1c(OC)ccc(Br)c1OC | -1.46% [at 42.5 µM] | 
9 | O=C(O)C1CCC(C(=O)O)CC1 (stereo not given) | -3.34% | 
10 | CCCCCCCCCC=O | 0.0096% | 
11 | CCOc1nc2cccc(C(=O)O)c2n1Cc1ccc(-c2ccccc2-c2nn[nH]n2)cc1 | -0.603% [at 42.5 µM] | 
12 | C=C(C)C(=O)OCCN(C)C | -0.756% | 
13 | COC(=O)C(C)=O | 0.263% | 
14 | CN1CCN(C2=Nc3cc(Cl)ccc3Nc3ccccc32)CC1 | -0.217% [at 42.5 µM] | 
15 | O=C(c1ccc(O)cc1)c1ccc(O)cc1 |  | 21.7 µM (active)
16 | CC(C)CC=O | -0.0597% | 
17 | CNCC[C@@H](Oc1ccccc1C)c1ccccc1 | -1.71% [at 42.5 µM] | 
18 | CCC(C)N(C)C(=O)c1cc2ccccc2c(-c2ccccc2Cl)n1 (stereo not given) | -0.256% [at 42.5 µM] | 
19 | CC1=CC(=O)/C(=C(/C)O)C(=O)O1 | -1.67% | 
20 | C=CC(=O)OCC(C)OCC(C)OCC(C)OC(=O)C=C (stereo not given) | 0.223% | 

Row | SMILES | activation | Potency
21 | Cn1sccc1=O |  | inactive
22 | Cc1cc(O)ccc1N | 0.279% | 
23 | CC(C)(C)c1cc(CO)cc(C(C)(C)C)c1O | -0.352% | 
24 | CC(=O)N(O)CCCCCNC(=O)CCC(=O)N(O)CCCCCNC(=O)CCC(=O)N(O)CCCCCN | -1.04% [at 42.5 µM] | 
25 | O=C(O)[C@@H]1[C@H]2C[C@H]3c4[nH]c5ccccc5c4CCN3C[C@@H]2CC[C@@H]1O | 1.3% [at 42.5 µM] | 
26 | O=S(=O)(O)c1ccc(O)c2ncccc12 | -0.338% | 
27 | CCCCC(CC)COCCCN (stereo not given) | -1.58% | 
28 | O=C1Nc2cc(Cl)ccc2Oc2ccccc21 | -1.6% [at 42.5 µM] | 
29 | Cc1occc1S | -0.116% | 
30 | Cc1nc2ccccc2n1Cc1ccc(Cl)cc1 | -13.3% [at 42.5 µM] | 
31 | CC[C@H](C)[C@@H](C(=O)O)n1sc2ccccc2c1=O | 0.192% | 
32 | CCOc1cc(OCC)c(C(=O)CCC(=O)O)cc1OCC | 0.191% [at 42.5 µM] | 
33 | C1CCC2OC2C1 (stereo not given) | 0.0812% | 
34 | CCCCCCc1ccc(N)cc1 | 6.65% | 
35 | CCCCCCCCCCCCCCC1CO1 (stereo not given) | -0.463% | 
36 | CC(=O)O[C@@H]1C(=O)O[C@@H]2[C@H]1OC(=O)[C@@H]2OC(C)=O | -0.324% [at 42.5 µM] | 
37 | CCCCCc1ccc(N)cc1 | 6.26% | 
38 | C=CC[N+]1([C@H]2C[C@H]3[C@@H]4CC[C@H]5C[C@H](OC(C)=O)[C@@H](N6CCCCC6)C[C@]5(C)[C@H]4CC[C@]3(C)[C@H]2OC(=O)CC)CCCCC1 | -0.849% [at 42.5 µM] | 
39 | O=[N+]([O-])c1cccc(Cl)c1Cl | -0.235% | 
40 | CC(C)(C)c1ccc(S)cc1 | 0.022% | 
